Rows were chosen to be rich in hits. Some 32% of all compounds tested hit in one or more screens of this group.
CYP2C9 act = CYP2C9 (human) activation; activation factor at 5 µM; P11712; AID 1024; recombinant CYP2C9, luciferin-H conversion, luminescence; hits give high values; factor 1 = untreated enzyme, 0 = blocked; actives 1.4% (n = 96,000);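 active = activation factor of 2 or more for CYP2C9 at a 5 µM dose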;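 also: 0 = sulfaphenazole-blocked wells and 1 = vehicle-only wells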
PostGolgi yeast = growth inhibition of a yeast mutant, post-Golgi transport screen. post-Golgi transport phenotypic cell assay. inhibition, % at 10 µM. actives 0.9% (n = 98,000). AID 739;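 also: yeast cells grown in 1536-well plates; yeast grown about 18 h at 30C before absorbance read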
CYP2C19 act = activators of human cytochrome P450 2C19; P33261; recombinant CYP2C19, luciferin-H EGE luminescence; hits give high values; 0 = fully inhibited enzyme, 1 = untreated enzyme; activation factor at 5 µM; 96,000 tested, under 10 active;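 active = activation factor of at least 2 at 5 µM in the primary screen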;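 also: 0 = wells with 2.5 mM tranylcypromine and 1 = vehicle-only wells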
Target sequence (P33261 whole entry, looked up): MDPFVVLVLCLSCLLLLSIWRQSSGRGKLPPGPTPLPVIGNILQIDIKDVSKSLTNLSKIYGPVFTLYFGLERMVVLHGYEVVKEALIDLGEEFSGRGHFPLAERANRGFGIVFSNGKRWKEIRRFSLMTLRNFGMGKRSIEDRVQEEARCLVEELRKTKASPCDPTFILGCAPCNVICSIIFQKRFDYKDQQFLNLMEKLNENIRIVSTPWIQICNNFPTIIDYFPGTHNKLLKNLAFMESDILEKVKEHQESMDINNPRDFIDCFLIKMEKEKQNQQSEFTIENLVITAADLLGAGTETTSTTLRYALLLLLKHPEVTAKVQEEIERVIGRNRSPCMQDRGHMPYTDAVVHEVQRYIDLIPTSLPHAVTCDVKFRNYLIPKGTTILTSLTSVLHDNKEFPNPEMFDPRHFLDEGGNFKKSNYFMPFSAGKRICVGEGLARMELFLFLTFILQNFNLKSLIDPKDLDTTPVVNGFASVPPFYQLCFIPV
CYP2C9 inh = blocks human cytochrome P450 2C9. CYP2C9 Supersomes, luciferin-H conversion, luminescence. actives 20% (n = 96,000). AID 777. inhibition, % at 5 µM;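 active = blocking of liver enzyme CYP2C9 beyond about 50% at 5 µM, limit read from the data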
PostGolgi ctrl = growth of the yeast control strain, post-Golgi counter-screen; efflux-deficient yeast background strain, growth absorbance A615, 16 h; inhibition, % at 10 µM; actives 5% (n = 98,000)
CYP2C19 inhib = blocks human cytochrome P450 2C19; P33261; CYP2C19 Supersomes, luciferin-H EGE luminescence, 30 min; inhibition, % at 5 µM; actives 21% (n = 96,000);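 active = CYP2C19 inhibition above a set limit at 5 µM in the primary screen, cut at about 50% in these data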;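 also: plate controls were negative control wells for no effect and 2.5 mM tranylcypromine positive control for full effect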
* hit, by the source's call; / = no result shown. Rule as the data show it, unless noted: active = inhibition above about 30%; inactive = the rest.

SMILES	CYP2C9 act	PostGolgi yeast	CYP2C19 act	CYP2C9 inh	PostGolgi ctrl	CYP2C19 inhib
Cc1ccccc1-c1noc(-c2ccc(O)cc2)n1	0.8	-4	0.4	18	4	59*
CCc1ccc(C(=O)COC(=O)c2cccc(N3C(=O)c4c(C)nc5ccccc5c4C3=O)c2)cc1	0.6	-4	1	36	8	-5
COC(C)(C)[C@]12CC(O)(c3ccccc3)ON1[C@H]1CCCCC1N2O (some centres undefined)	1.2	1	0.7	-19	32*	30
COc1cc(NC2c3ccccc3C(=O)N2Cc2ccc3c(c2)OCO3)cc(OC)c1OC (centres undefined)	0.4	-6	0	64*	14	98*
Cc1ccc(NC(=O)COC(=O)C2CC2C)c(S(=O)(=O)N2CCCCC2)c1 (centres undefined)	0.5	-4	0.3	51*	-8	74*
Cc1cc(NC(=O)Cn2cc(C(F)(F)F)cc(Cl)c2=O)no1	/	4	/	/	13	/
NC(=S)n1[nH]c(-c2ccc([N+](=O)[O-])cc2)c(N=Nc2ccc(O)cc2)c1=O	0.2	9	1	76*	-4	-3
Cc1ccc(Sc2ncnc3onc(C)c23)cc1	0.8	3	0.3	23	13	67*
CSc1ncccc1C(=O)OCC(=O)NC(=O)NCCC(C)C	1.2	-8	0.8	-22	-2	16
CCOc1cccc(-c2nnc(SCC(=O)Nc3cc(OC)cc(OC)c3)n2N)c1	0.9	13	1	7	-1	1
Cc1nn2c(-n3ccnc3C)c3c(nc2c1-c1ccccc1)CCC3	0.4	-4	0.1	62*	10	90*
O=C(c1ccco1)N1CCN(c2cc(C(F)(F)F)nc3ncnn23)CC1	1.1	-1	1	-5	1	-3
Cc1nn(C)c(C)c1S(=O)(=O)N1CCCC(C(=O)N2CCN(c3ccccc3)CC2)C1 (centres undefined)	0.6	-20	0.4	40	2	58*
O=c1c(Cc2ccc(F)cc2)c(O)ccn1Cc1cccc(Cl)c1	0.8	-2	0.8	16	8	21
Clc1ccc(Oc2nnnn2-c2ccccc2)cc1	0.5	-3	0.3	48	11	73*
COc1ccc(Sc2cnn(-c3ccccc3)c(=O)c2Cl)cc1	0.1	0	0.6	85*	19	35
COC(=O)c1ccc(NC(=O)CSCc2ccccc2)cc1	0.6	0	0.7	38	0	26
O=C1CCCN1c1ccc(S(=O)(=O)Oc2ccc(Cl)cc2)cc1[N+](=O)[O-]	0.8	-5	0.5	20	11	50
CCN(Cc1ccncc1)C(=O)C1CCN(S(=O)(=O)c2cccs2)CC1	0	-15	0.2	99*	5	80*
O=C1c2ccccc2CCC12N=NCC2c1ccc(Br)cc1 (centres undefined)	0.5	1	0	49	11	99*
CCN(Cc1ccccc1)C(=O)CSc1nc(C)cc(C)c1C#N	1.6	10	0.4	-60	35*	62*
COc1cccc(C2NC(CCSC)(C(=O)O)C3C(=O)N(C(C)C)C(=O)C23)c1O (centres undefined)	1	-9	1.1	-2	40*	-15
CCCCC1CC(CSC(=N)N)OC1=O (centres undefined)	1.2	8	1	-16	-1	-2
CCC(C)NC(=O)CNC(=O)Cn1c(C)cc2ccccc2c1=O (centres undefined)	1.2	25	0.9	-24	10	11
O=C1CC(/C=C/c2ccco2)=Nc2ccccc2N1	0.9	-4	1	14	-3	-4
SMILES	CYP2C9 act	PostGolgi yeast	CYP2C19 act	CYP2C9 inh	PostGolgi ctrl	CYP2C19 inhib
O=C(CCC(=O)OCC(=O)c1ccccc1)NC1CCCCC1	0.7	3	0.5	32	1	49
COc1ccc(COc2ccsc2C(=O)Nc2ccc(Cl)c(Cl)c2)cc1	0.4	15	0.7	55*	13	34
O=C(Cn1[nH]c(=O)c2ccccc2c1=O)Nc1ccc(-c2nnc3n2CCCCC3)cc1	0.8	0	1	19	-11	2
Cc1ccc(-c2nnc(CSc3nncn3N)o2)cc1	1.1	6	0.9	-8	6	15
O=C(Nn1cnnc1)c1ccccc1CCc1ccccc1	0.6	-10	0.8	36	17	20
COc1cccc(NC(=O)C2C3C=CC(O3)C2C(=O)NCc2cccnc2)c1 (centres undefined)	1	5	0.9	4	21	12
COc1ccc2ccc3c(c2c1)N=C[C@]1(O3)N(C)c2ccccc2C1(C)C	0.7	-16	0.8	27	-1	17
CCOC(=O)CN1NC2(CCC(C)CC2)NC1=S (centres undefined)	1	1	0.4	-2	-6	61*
CCc1ccccc1-n1c(SCC(=O)Nc2ccc3c(c2)OCCO3)nc2[nH]ncc2c1=O	0.4	0	0.5	61*	7	54*
CCCN=Cc1sc2ccc(OCC)cc2c1O	1.5	0	0.3	-52	13	69*
O=C(Cc1c(O)c2ccccc2[nH]c1=O)OC1CCCCC1	1	-1	1	-1	-4	-1
CCN(CC)CCCn1c(C)cc2c(c1=O)C(c1ccccc1)C(C#N)=C(N)O2 (centres undefined)	/	-7	/	/	14	/
COC(=O)c1ccc(OC)c(CSc2nnc(COc3ccccc3)o2)c1	0.6	10	0.6	38	13	38
Oc1ccccc1/C=N/n1cnnc1	0.9	2	1	12	2	-4
COc1ccc(CNC(=O)C2CCCN2S(=O)(=O)c2ccccc2)cc1 (centres undefined)	0.7	-10	0.2	34	-2	77*
COc1ccc(N=Cc2ccc[nH]2)cc1	1.1	1	1	-7	-1	-3
O=C(Nc1cccnc1)c1cccc(NC(=O)c2ccco2)c1	1.4	2	1	-42	5	3
COC(=O)C(C)N1C(=O)S/C(=C\c2cc(C)n(-c3ccccn3)c2C)C1=O (centres undefined)	0.2	-11	0.8	80*	22	24
COc1ccc(CCNC(=O)CN2CCN(c3cccc(Cl)c3)CC2)cc1OC	0.7	7	1	25	22	3
COc1ccc(NS(=O)(=O)c2ccc(OCC(=O)N3CCOCC3)cc2)cc1	0.9	13	0.8	13	-1	20
C=CCn1c(SCC(=O)NCc2ccco2)nc2sc3c(c2c1=O)CCCC3	0.8	12	1	20	-4	1
CCc1nc(N)c(C#N)c(-c2ccccc2OC)c1C	1	31*	0.3	-4	4	70*
